Growth inhibition, inhibition and outcome data for 20 compounds are collected here from PubChem BioAssay.

Assay [1] in a line: antimalarial activity against Dd2 strain (AID 2302;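 active = growth inhibition above 50% at the single 2 µM test dose, taken to imply half-maximal potency below 2 µM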;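 note: 0% = DMSO untreated growth and 100% = chloroquine plus artemisinin killed control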). Particulars: P. falciparum Dd2 in RBCs, LDH growth readout, 72 h; at 2 µM; hits give high values.
The nature of assay [2]: HepG2 cytotoxicity, primary screen, cytotoxicity control for P. falciparum antimalarial project, cell-based, ATP luminescence (AID 2303;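 active = inhibition above 50%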;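 note: 0% = DMSO wells and 100% = digitonin-killed cells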). The following applies: HepG2 viability, 24-48 h, at 10 µM, hits give high values.
Assay [3] addresses L-lactate dehydrogenase (Plasmodium falciparum (isolate CDC / Honduras)) (UniProt Q27743). As to the kind of experiment: PfLDH activity inhibition – cell lysate, 3D7 strain, counter-screen for P. falciparum growth inhibition project (AID 2304).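 Note: 0% = vehicle and 100% = reference inhibitor.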 The following applies: P. falciparum 3D7 crude extract, LDH APAD/NBT absorbance; at 2 µM; hits give high values.
Assay [4] can be described thus: inhibition of 3D7 malaria parasite growth – strain 3D7 (AID 2306).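 Note: 0% = DMSO wells and 100% = chloroquine plus artemisinin control wells.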 The following applies: P. falciparum 3D7 erythrocytic growth, LDH absorbance, 72 h; at 2 µM; hits give high values.
The target of assay [5] is Calcium-dependent protein kinase 1 (Plasmodium falciparum (isolate 3D7)) (UniProt P62344). As to the kind of experiment: PfCDPK1 kinase inhibitors, biochemical, TCAMS library (AID 1159585; cut-off not given, nearly all actives have IC50 up to about 0.98 µM;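 note: inhibitors leave more ATP so luminescence rises with inhibition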). Particulars: recombinant PfCDPK1, Kinase-Glo ATP depletion luminescence.
Sequence of Calcium-dependent protein kinase 1 (Plasmodium falciparum (isolate 3D7)) (P62344 whole entry, looked up): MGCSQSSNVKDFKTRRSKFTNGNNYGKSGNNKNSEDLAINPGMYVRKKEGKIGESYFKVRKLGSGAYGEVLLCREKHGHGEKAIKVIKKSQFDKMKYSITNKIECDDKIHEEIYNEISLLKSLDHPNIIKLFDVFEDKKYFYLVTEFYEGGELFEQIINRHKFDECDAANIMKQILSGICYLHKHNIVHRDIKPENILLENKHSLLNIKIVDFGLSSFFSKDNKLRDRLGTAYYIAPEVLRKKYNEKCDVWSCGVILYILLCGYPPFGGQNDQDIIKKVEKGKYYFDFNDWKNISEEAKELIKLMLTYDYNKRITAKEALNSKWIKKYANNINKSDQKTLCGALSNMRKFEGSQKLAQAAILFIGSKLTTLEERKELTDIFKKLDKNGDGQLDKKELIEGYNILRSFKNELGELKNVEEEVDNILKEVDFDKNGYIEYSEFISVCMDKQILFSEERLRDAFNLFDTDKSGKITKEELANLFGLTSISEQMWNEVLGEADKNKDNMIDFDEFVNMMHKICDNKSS
Assay [6] has as its target Plasmodium falciparum protein kinase 6 (PK6, PF3D7_1337100) (UniProt Q8IDW1). As to the kind of experiment: PfPK6 kinase inhibitors, biochemical, TCAMS library (AID 1159586). The following applies: recombinant PfPK6, Kinase-Glo ATP depletion luminescence.
Assay [7] concerns the target Protein kinase 7 (PK7), Plasmodium falciparum 3D7 (PF3D7_0213400) (UniProt Q7YTF7). As to the kind of experiment: inhibition of Plasmodium PK7 catalytic activity – biochemical, TCAMS antimalarial set, Kinase-Glo luminescence (AID 1159587). The following applies: recombinant PfPK7, Kinase-Glo ATP depletion luminescence.
Assay [8] concerns the target Calcium-dependent protein kinase 4 (Plasmodium falciparum (isolate 3D7)) (UniProt Q8IBS5). The assay is described as follows: PfCDPK4 kinase inhibitors, biochemical, TCAMS library (AID 1159588; cut-off not given, nearly all actives have IC50 up to about 0.91 µM). Particulars: recombinant PfCDPK4, Kinase-Glo ATP depletion luminescence.

A number with no mark means an inactive call. For some of these results: Measured potencies and affinities stand elsewhere. Active and inactive are the calls of the source. Unless noted, the rule behind the calls is not given here.

Sequence of Calcium-dependent protein kinase 4 (Plasmodium falciparum (isolate 3D7)) (Q8IBS5 whole entry, looked up): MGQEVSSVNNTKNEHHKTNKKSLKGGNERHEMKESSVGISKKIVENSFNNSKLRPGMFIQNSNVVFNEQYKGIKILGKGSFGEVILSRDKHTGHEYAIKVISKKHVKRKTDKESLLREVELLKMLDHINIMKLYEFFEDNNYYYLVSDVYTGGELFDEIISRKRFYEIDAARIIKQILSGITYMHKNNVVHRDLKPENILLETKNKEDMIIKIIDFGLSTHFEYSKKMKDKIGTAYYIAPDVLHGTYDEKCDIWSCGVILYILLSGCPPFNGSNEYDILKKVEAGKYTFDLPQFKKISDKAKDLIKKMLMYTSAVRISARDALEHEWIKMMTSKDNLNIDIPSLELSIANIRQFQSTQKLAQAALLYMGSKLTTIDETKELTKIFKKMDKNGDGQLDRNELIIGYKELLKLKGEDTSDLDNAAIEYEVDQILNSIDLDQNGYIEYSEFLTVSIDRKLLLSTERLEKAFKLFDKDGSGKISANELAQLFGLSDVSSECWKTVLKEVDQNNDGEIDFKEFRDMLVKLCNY
Sequence of L-lactate dehydrogenase (Plasmodium falciparum (isolate CDC / Honduras)) (Q27743 whole entry, looked up): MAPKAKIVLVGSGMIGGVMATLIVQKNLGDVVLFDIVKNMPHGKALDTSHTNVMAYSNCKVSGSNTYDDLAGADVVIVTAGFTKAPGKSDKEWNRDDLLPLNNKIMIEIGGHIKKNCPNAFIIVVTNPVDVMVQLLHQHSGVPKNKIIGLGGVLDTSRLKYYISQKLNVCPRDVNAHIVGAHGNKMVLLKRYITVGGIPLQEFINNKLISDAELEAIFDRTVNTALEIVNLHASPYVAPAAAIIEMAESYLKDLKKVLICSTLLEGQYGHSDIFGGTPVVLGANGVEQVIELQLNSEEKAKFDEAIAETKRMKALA
Sequence of Protein kinase 7 (PK7), Plasmodium falciparum 3D7 (PF3D7_0213400) (Q7YTF7 1-343): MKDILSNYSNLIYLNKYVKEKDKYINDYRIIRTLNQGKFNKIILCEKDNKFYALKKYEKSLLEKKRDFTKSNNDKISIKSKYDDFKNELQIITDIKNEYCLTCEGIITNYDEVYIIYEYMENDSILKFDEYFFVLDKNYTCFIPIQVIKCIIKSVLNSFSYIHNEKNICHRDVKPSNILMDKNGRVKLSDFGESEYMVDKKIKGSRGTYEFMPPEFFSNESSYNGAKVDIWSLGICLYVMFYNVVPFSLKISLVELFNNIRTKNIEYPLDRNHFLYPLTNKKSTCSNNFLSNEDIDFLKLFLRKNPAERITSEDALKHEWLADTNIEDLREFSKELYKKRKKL
Sequence of Plasmodium falciparum protein kinase 6 (PK6, PF3D7_1337100) (Q8IDW1 1-305): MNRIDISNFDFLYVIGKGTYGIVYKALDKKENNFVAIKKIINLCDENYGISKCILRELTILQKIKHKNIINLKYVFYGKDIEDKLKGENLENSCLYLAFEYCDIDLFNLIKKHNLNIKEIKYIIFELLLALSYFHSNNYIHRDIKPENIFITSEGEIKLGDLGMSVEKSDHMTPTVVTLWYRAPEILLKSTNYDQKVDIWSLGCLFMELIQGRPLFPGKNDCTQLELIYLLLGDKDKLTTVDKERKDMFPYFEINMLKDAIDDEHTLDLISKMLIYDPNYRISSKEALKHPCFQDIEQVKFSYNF

Regarding `CC(C)CCNc1nc(NCCCc2ccccc2)c2cc(O)ccc2n1`, the values for the growth inhibition in assay [1] and in assay [4] were 95% (active) and 101% (active), respectively. Besides, the inhibition in assay [2] is 14%; in assay [3] it was -1%. For the same compound, the outcome in assay [5], in assay [6], in assay [7] and in assay [8] was inactive.
In the case of `CCc1c(C)nc(-n2nc(C)cc2NC(=O)C2c3ccccc3Oc3ccccc32)[nH]c1=O`, the growth inhibition in assay [1] is 80% (active); in assay [4], 89% (active). For the same compound, the inhibition in assay [2] is 37%; in assay [3] it was 1%. For the same compound, the result in assay [5], in assay [6], in assay [7] and in assay [8] was inactive.
Consider `COc1cc(NCC2(CNCc3cn(Cc4ccccc4)c4ccccc34)CCCCC2)nc2ccccc12`, for which the figures for the growth inhibition in assay [1] and in assay [4] were 12% and 95% (active), respectively. The values for the inhibition in assay [2] and in assay [3] were 65% (active) and 5%, respectively. Besides, the outcome in assay [5], in assay [6], in assay [7] and in assay [8] was inactive.
As to `CC1CCN(C(=O)CSc2nc(-c3ccc(C(C)C)cc3)no2)CC1`, the growth inhibition was 84% (active) in assay [1] and 98% (active) in assay [4]. Besides, the inhibition in assay [2] was -1%; in assay [3] it was 2%. Besides, the outcome in assay [5], in assay [6], in assay [7] and in assay [8] was inactive.
Consider `COc1ccc2nccc([C@@H](O)CN3CCC(NC(=O)C(c4ccsc4)N4CCN(c5ccccc5)CC4)CC3)c2c1` (stereo not given in full), for which the growth inhibition in assay [1] is 17%; in assay [4], 95% (active). Also, the inhibition is 24% in assay [2] and -8% in assay [3]. The outcome in assay [5], in assay [6], in assay [7] and in assay [8] was inactive.
Turning to `CO/C(=C\C=C\c1cc2cc(Cl)c(Cl)cc2[nH]1)C(=O)NCCCNCCN(C)c1ccccc1`, the growth inhibition in assay [1] is 55% (active); in assay [4] it was 100% (active). Besides, the inhibition in assay [2] is 33%; in assay [3], 2%. In addition, the result in assay [5], in assay [6], in assay [7] and in assay [8] was inactive.
Consider `CCN(CC)CCNC(=O)c1ccc(NC(=O)c2ccc(-c3cc(NC(=O)CC4CCCC4)ccc3C)cc2)cc1`, for which the growth inhibition in assay [1] is 95% (active); in assay [4], 99% (active). Also, the inhibition in assay [2] was 12%; in assay [3], -5%. In addition, the result in assay [5], in assay [6], in assay [7] and in assay [8] was inactive.
Turning to `COc1ccc(C2CC(c3cccs3)=NN2C(=O)c2ccco2)cc1OC` (stereo not given), the growth inhibition in assay [1] was 97% (active); in assay [4], 101% (active). Also, the values for the inhibition in assay [2] and in assay [3] were -3% and 4%, respectively. In addition, the outcome in assay [5], in assay [6], in assay [7] and in assay [8] was inactive.
`CCCCOc1cc(CNCCCCCCNCc2cc(OCCCC)cc3ccccc23)c2ccccc2c1`: the figures for the growth inhibition in assay [1] and in assay [4] were 92% (active) and 101% (active), respectively. Further, the inhibition in assay [2] is 99% (active); in assay [3], -5%. The outcome in assay [5], in assay [6], in assay [7] and in assay [8] was inactive.
In the case of `COc1ccc(F)cc1-c1ccc(C(=O)N2CCCN(c3ccc(C(F)(F)F)cn3)CC2)cc1`, the growth inhibition in assay [1] was 100% (active); in assay [4], 101% (active). For the same compound, the inhibition was 4% in assay [2] and -3% in assay [3]. Also, the outcome in assay [5], in assay [6], in assay [7] and in assay [8] was inactive.
Take `CCCN(CCC)c1nn2c(=O)c(C(=O)N3CCN(Cc4ccccc4)CC3)cnc2s1`: the growth inhibition in assay [1] is 89% (active); in assay [4] it was 84% (active). The inhibition was -22% in assay [2] and -2% in assay [3]. The outcome in assay [5], in assay [6], in assay [7] and in assay [8] was inactive.
As to `CN1CCCC(CN2CCN(Cc3ccc(-c4cccc(-c5nc6ccc(F)cc6[nH]5)c4)cc3)CC2)C1` (stereo not given), the growth inhibition in assay [1] is 99% (active); in assay [4], 100% (active). Besides, the inhibition in assay [2] is 92% (active); in assay [3], -2%. For the same compound, the result in assay [5], in assay [6], in assay [7] and in assay [8] was inactive.
Take `O=C(CNCC1CCCCC1)Nc1cc(C(F)(F)F)ccc1Cl`: the growth inhibition was 67% (active) in assay [1] and 86% (active) in assay [4]. The inhibition is 1% in assay [2] and 2% in assay [3]. The result in assay [5], in assay [6], in assay [7] and in assay [8] was inactive.
With `COCCN1CCN(Cc2ccc(-c3ccc(-c4nc5c(C)cccc5[nH]4)s3)cc2)CC1`, the growth inhibition in assay [1] is 52% (active); in assay [4], 95% (active). Further, the inhibition is 32% in assay [2] and -2% in assay [3]. For the same compound, the outcome in assay [5], in assay [6], in assay [7] and in assay [8] was inactive.
Consider `Cc1cccc2[nH]c(-c3cccc(-c4ccc(C(=O)NCc5nccn5C)cc4)c3)nc12`, for which the growth inhibition was 9% in assay [1] and 100% (active) in assay [4]. The inhibition was 18% in assay [2] and 1% in assay [3]. The result in assay [5], in assay [6], in assay [7] and in assay [8] was inactive.
As to `Cc1cccc2[nH]c(-c3cccc(-c4ccc(CN5CCCC5CN)cc4)c3)nc12` (stereo not given), the growth inhibition in assay [1] is 47%; in assay [4], 101% (active). Moreover, the inhibition was 19% in assay [2] and 3% in assay [3]. The result in assay [5], in assay [6], in assay [7] and in assay [8] was inactive.
For the compound `COc1ccc(-c2nc(NC(=O)CS(=O)(=O)c3ccc(F)cc3)sc2C)cc1`, the growth inhibition in assay [1] was 99% (active); in assay [4], 100% (active). Also, the inhibition is 20% in assay [2] and -3% in assay [3]. The result in assay [5], in assay [6], in assay [7] and in assay [8] was inactive.
For the compound `c1ccc2cc3c(NCCN4CCOCC4)ccnc3cc2c1`, the growth inhibition in assay [1] was 98% (active); in assay [4] it was 99% (active). Moreover, the inhibition in assay [2] and in assay [3] was -1% in each case. For the same compound, the result in assay [5], in assay [6], in assay [7] and in assay [8] was inactive.
For the compound `CN(C)CCC1CCCc2ccc(NC(=O)Nc3ccc(-c4ccncc4)c4ccccc34)cc21` (stereo not given), the figures for the growth inhibition in assay [1] and in assay [4] were 27% and 89% (active), respectively. The inhibition in assay [2] is 34%; in assay [3] it was 6%. Besides, the result in assay [5], in assay [6], in assay [7] and in assay [8] was inactive.
`NCC1CCCN1Cc1cccc(-c2ccc(-c3nc4ccccc4[nH]3)s2)c1` (stereo not given): the growth inhibition is 66% (active) in assay [1] and 99% (active) in assay [4]. Further, the inhibition in assay [2] is 16%; in assay [3], 3%. Further, the result in assay [5], in assay [6], in assay [7] and in assay [8] was inactive.
